{"source": "PubChem BioAssay AID651784", "about": "(National Center for Advancing Translational Sciences (NCATS), 2012)", "note": "Records with an inconclusive call do not appear. The source made the active and inactive calls. Calls come from the whole dose curve; as a rule, active = well fitted inhibition curve with a large enough effect; inconclusive = small, poorly fitted or top-dose-only effect; inactive = no such curve, though single readings can be large or run the other way. Potency is the fitted concentration of half-maximal effect.", "data": [{"test": "Acumen qHTS Assay for Inhibitors of the mTORC1 Signaling Pathway in MEF (Tsc2-/-, p53-/-) Cells: Hit Validation;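 note: phospho-rpS6 Ser235/236 immunofluorescence normalized to propidium iodide cell count; nearly all actives have a fitted effect of over 65% in size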;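 for activity change, negative = inhibition: cells exposed to compound for 24 hours; plate controls were DMSO for no effect and 7.5 nM rapamycin control for full effect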", "settings": "Acumen imaging; activity change, negative = inhibition: at 37.3 µM (top of the series)", "units": {"activity change, negative = inhibition": "%"}, "values": [{"compound": "CCOC(=O)N1CCN(Cc2nc3cc(NC(=O)CC(C)C)ccc3n2C(C)C)CC1", "Potency": "2.61 µM (active)"}, {"compound": "CN(Cc1ccccc1)C(=O)CSc1c2c(nc3ccc(Cl)cc13)CCCC2", "activity change, negative = inhibition": 9.63}, {"compound": "Cc1nn(CC(=O)NCc2ccccc2Cl)c(=O)c2cccn12", "activity change, negative = inhibition": 6.27}, {"compound": "CCC(C)NC(=O)c1sc2nc(C)c(C(=O)Nc3ccc(C)cc3C)c(-c3ccc(Cl)cc3)c2c1N", "note": "(stereo not drawn)", "activity change, negative = inhibition": -10.2}, {"compound": "Cc1ccccc1NC(=O)Cn1cc(C(=O)c2cccs2)c2ccccc21", "activity change, negative = inhibition": 1.72}, {"compound": "CCOc1ccc(Nc2nc(-c3cccc(Cl)c3)c3c(n2)-c2ccccc2OC3)cc1", "activity change, negative = inhibition": 6.48}, {"compound": "O=C(c1ccc(CS(=O)c2ccccc2Cl)o1)N1CCN(c2cccc(Cl)c2)CC1", "note": "(stereo not drawn)", "Potency": "0.521 µM (active)"}, {"compound": "Cc1ccc(C)c(S(=O)(=O)NCC(c2ccco2)S(=O)(=O)c2ccc(F)cc2)c1", "note": "(stereo not drawn)", "activity change, negative = inhibition": -16.2}, {"compound": "COc1ccc(-c2n[nH]c3c2C(c2ccc(O)cc2)N(c2ccc(Br)cc2)C3=O)cc1", "note": "(stereo not drawn)", "activity change, negative = inhibition": 2.17}, {"compound": "Cc1ccc(C(=O)Nc2c(C(=O)NCc3ccc(Cl)cc3)sc3nc(C)cc(C)c23)cc1", "activity change, negative = inhibition": -89.8}, {"compound": "c1ccc(N2CCN(c3ncnc4[nH]ncc34)CC2)cc1", "activity change, negative = inhibition": 6.17}, {"compound": "Cc1oc(-c2ccccc2F)nc1Cn1c(SCc2cccc(Cl)c2)nc2ccncc21", "activity change, negative = inhibition": -12.7}, {"compound": "COCCCNC(=O)c1ccc(CSc2nc3cccnc3n2Cc2ccc(OC)cc2)cc1", "activity change, negative = inhibition": 2.82}, {"compound": "CC(C)(C)C1CCc2c(sc(NC(=O)C3c4ccccc4Oc4ccccc43)c2C(N)=O)C1", "note": "(stereo not drawn)", "activity change, negative = inhibition": -15.3}, {"compound": "CCOc1ccc(CNC(=O)c2ccccc2NC(=O)c2nsc3ccccc23)cc1", "activity change, negative = inhibition": -112}, {"compound": "O=C(CS(=O)(=O)c1cccc2nsnc12)NCc1ccc(Cl)cc1", "activity change, negative = inhibition": 10.4}, {"compound": "CCN1C(=O)c2ccccc2Sc2ccc(NC(=O)Cc3ccc(OC)cc3)cc21", "Potency": "4.14 µM (active)"}, {"compound": "COc1cc2c(cc1OC)n(CC(=O)c1ccc(F)cc1)c(=O)n1nc(CCn3nc(C)cc3C)nc21", "activity change, negative = inhibition": -5.74}, {"compound": "O=C(Cn1cc(SCc2ccccc2)c2ccccc21)N1CCCCCC1", "activity change, negative = inhibition": 15.1}, {"compound": "CCOc1ccc(NC(=O)c2sc3nc4c(cc3c2N)CCCCCC4)cc1", "Potency": "9.27 µM (active)"}, {"compound": "COc1ccc(OC)c(C(=O)CC2(O)C(=O)N(Cc3ccccc3C)c3ccccc32)c1", "note": "(stereo not drawn)", "Potency": "2.61 µM (active)"}, {"compound": "COc1ccc(NC(=O)C(NC(=O)/C=C\\c2ccc3c(c2)OCO3)c2ccccc2)cc1", "note": "(stereo not drawn)", "Potency": "11.7 µM (active)"}, {"compound": "CCCC1=Nc2cc(C(=O)NC3CCCC3)ccc2Sc2ccc(C)cc21", "Potency": "1.17 µM (active)"}, {"compound": "CCS(=O)(=O)c1ncc(Cl)c(C(=O)N(Cc2ccccc2)c2ccc(OC)cc2)n1", "Potency": "2.93 µM (active)"}, {"compound": "Cc1ccc(CN(Cc2cccn2-c2nnc(N3CCCC3=O)s2)C(=O)Nc2ccccc2C(F)(F)F)cc1", "activity change, negative = inhibition": -12.7}, {"compound": "CC1CCN(S(=O)(=O)c2ccc(C(=O)Nc3sc4c(c3C(N)=O)CC(C)(C)NC4(C)C)cc2)CC1", "activity change, negative = inhibition": -107}, {"compound": "COc1ccc(C2Sc3ccccc3NC3=C2C(=O)c2ccccc23)c(OC)c1OC", "note": "(stereo not drawn)", "activity change, negative = inhibition": -65.9}, {"compound": "CCCCS(=O)(=O)c1oc(-c2ccc(F)cc2)nc1S(=O)(=O)c1ccccc1", "activity change, negative = inhibition": -151}, {"compound": "Cc1ccc(CN2C(=O)C(=O)c3cc(Br)cc(C)c32)cc1", "Potency": "9.27 µM (active)"}, {"compound": "O=C(c1ccco1)n1nc(-c2ccc(Cl)cc2)nc1NCc1ccccc1", "activity change, negative = inhibition": -47.3}, {"compound": "CCOc1cc(-c2nnc(SCC(=O)NCc3ccccc3)nc2-c2ccc(OC)c(OCC)c2)ccc1OC", "Potency": "2.07 µM (active)"}, {"compound": "COc1ccc2c(c1)CCc1c(C(=O)Nc3c(C)nn(Cc4ccc(Cl)cc4)c3C)noc1-2", "activity change, negative = inhibition": -75.9}, {"compound": "COc1ccc(-c2ccc(CCC(=O)O)n2-c2cc(Cl)ccc2O)cc1", "activity change, negative = inhibition": -7.48}, {"compound": "CCC(C(=O)N1CCN(c2cccc(C)c2C)CC1)n1nc(C)c2sc3ccccc3c2c1=O", "note": "(stereo not drawn)", "activity change, negative = inhibition": -0.603}, {"compound": "O=C(NC1CCN(Cc2ccccc2)CC1)c1ccc(Cn2c(=O)c3ccccc3n(Cc3ccc(F)cc3)c2=O)cc1", "Potency": "3.69 µM (active)"}, {"compound": "COc1cc(C(=O)Nc2ccc(NC(=O)c3ccc(C(C)(C)C)cc3)cc2)cc(OC)c1OC", "Potency": "10.4 µM (active)"}, {"compound": "COc1ccc(CNC(=O)c2cccc(N3CCCS3(=O)=O)c2)cc1OC", "Potency": "5.21 µM (active)"}, {"compound": "CCN1CCOC(=O)C1CC(=O)Nc1cccc(OC)c1", "note": "(stereo not drawn)", "activity change, negative = inhibition": -21.3}]}]}
